Assay results reported in PubChem BioAssay (EPA / NIEHS).
The source holds several records for some structures; these can differ, active in one and inactive in another. Calls of active or inactive are those of the source. The calls were made as follows: active = hit-call score of the fitted dose curve at least 0.9, where 1 is the maximum; inactive = score below 0.9.

experiment: BSK_3C_SRB: Viability Assessment in the BioMAP Diversity Plus: 3C Assay (AID 2283023); conditions: primary human endothelial cells (HUVEC);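 also: fitted both ways against DMSO so a hit may be signal rise or drop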
Method: BSK_3C is a cell-based, multiplexed-readout assay that uses umbilical vein endothelium, a human vascular primary cell, with measurements taken at 24 hours after chemical dosing in a 96-well plate.BSK_3C_SRB is an assay component measured in the BSK_3C assay. It measures 0.1% sulforhodamine related to cell death using Sulforhodamine staining technology.Data from the assay component BSK_3C_SRB was analyzed into 1 assay endpoint. This assay endpoint, BSK_3C_SRB, was analyzed with bidirectional fitting relative to DMSO as the negative control and baseline of activity. Using a type of viability reporter, gain or loss-of-signal activity can be used to understand changes in the signaling. Furthermore, this assay endpoint can be referred to as a primary readout, because this assay has produced multiple assay endpoints where this one serves a signaling function. To generalize the intended target to other relatable targets, this assay endpoint is annotated to the cell morphology intended target family, where the subfamily is cell conformation.
The levels of cell surface (or secreted, indicated by the prefix "s") biomarker endpoints were measured by ELISA. Overt cytotoxicity to cells in confluent adherent cultures (all systems other than the BT system) was assessed by measuring total protein levels using sulforhodamine B (SRB) staining in parallel cultures at the time of biomarker measurements, indicated as SRB endpoints. For proliferation assays for adherent cell types, individual cell types are cultured at sub-confluence and relative cell numbers quantified by SRB staining at time points optimized for each system (48 h: 3C and CASM3C systems; 72 h: BT and HDF3CGF systems; 96 h: SAg system). SRB was performed by staining cells with 0.1% SRB after fixation with 10% TCA and reading wells at 560 nm.Viability and proliferation of PBMC (T cells) was quantified by Alamar Blue reduction for the SAg and BT systems. For PBMC viability (referred to as PBMC Cytotoxicity within the assay endpoint names), cells were plated (75,000/well in a 96-well plate) and then chemical samples added for 1 h before addition of activators, SEB and TSST-1 (20 ng/mL final concentration each). Cells were incubated for 90 h. Then, Alamar Blue (20 uL/well) (Invitrogen, Cat DAL1100) was added for 6 h, and the plates were read with a fluorescence microplate reader at 546/580 nm (excitation/emission). For PBMC proliferation, cells were plated and activated as above but incubated for only 16 h prior to addition of Alamar Blue. Plates were read after 6 h.

SMILES | outcome | AC50
S=C([S-])NCCNC(=S)[S-].[Mn+2] | inactive | –
S=C(S)NCCNC(=S)S.[Mn+2].[S-]C([S-])=NCCN=C([S-])[S-].[Zn+2] | inactive | –
O=C(c1ccccc1)C1CCCCC1 | inactive | –
COC(=O)c1cccc(C)c1S(=O)(=O)NC(=O)Nc1nc(OCC(F)(F)F)nc(N(C)C)n1 | inactive | –
OB(O)O | inactive | –
CCOC(=O)c1ccc(O)cc1 | inactive | –
CCOC(=O)[C@H](C)Oc1ccc(Oc2nc3ccc(Cl)cc3o2)cc1 | inactive | –
C[C@]12CC[C@@H]3c4ccc(O)cc4C[C@@H](CCCCCCCCCS(=O)CCCC(F)(F)C(F)(F)F)[C@H]3[C@@H]1CC[C@@H]2O (stereo not given in full) | – | 3.51 µM (active)
CN(C)C(=O)Nc1ccc(Cl)c(Cl)c1 | inactive | –
CCN(CC)C(=O)c1cccc(C)c1 | inactive | –
C[C@]12C[C@H](O)[C@H]3[C@@H](CCC4=CC(=O)CC[C@@]43C)[C@@H]1CC[C@@H]2C(=O)CO | inactive | –
CCOC(=O)C(C)Oc1ccc(Oc2cnc3cc(Cl)ccc3n2)cc1 (stereo not given) | inactive | –
CCN(Cc1c(F)cccc1Cl)c1c([N+](=O)[O-])cc(C(F)(F)F)cc1[N+](=O)[O-] | – | 11.8 µM (active)
c1ccc(Nc2ccccc2)cc1 | inactive | –
COCCO | inactive | –
CCCCC(CC)CN1C(=O)C2C3C=CC(C3)C2C1=O (stereo not given) | – | 16.9 µM (active)
CCCOC(=O)c1ccc(C(=O)OCCC)nc1 | inactive | –
CCCCOC(=O)[C@@H](C)Oc1ccc(Oc2ccc(C(F)(F)F)cn2)cc1 | inactive | –
CCCCOCCOCCOCc1cc2c(cc1CCC)OCO2 | – | 21 µM (active)
COC(=O)c1ccccc1S(=O)(=O)NC(=O)Nc1nc(OC(F)F)cc(OC(F)F)n1 | inactive | –

SMILES | outcome | AC50
CC(=O)[C@H]1CC[C@H]2[C@@H]3CCC4=CC(=O)CC[C@]4(C)[C@H]3CC[C@]12C | – | 6.1 µM (active)
CCC(C)OC(=O)N1CCCCC1CCO (stereo not given) | inactive | –
CCOC(=O)NCCOc1ccc(Oc2ccccc2)cc1 | – | 20 µM (active)
CC(C)(c1ccc(O)cc1)c1ccc(O)cc1 | inactive | 14.2 µM (active)
O=C(O)C1(C(=O)Nc2ccc(Cl)cc2Cl)CC1 | inactive | –
CCNc1nc(N)nc(Cl)n1 | inactive | –
O=C(Nc1ccc([N+](=O)[O-])cc1Cl)c1cc(Cl)ccc1O | – | 0.589 µM (active)
CCCN(CCC)C(=O)SCC | inactive | –
COc1c(Cl)ccc(Cl)c1C(=O)O | inactive | –
C#C[C@]1(O)CC[C@H]2[C@@H]3CCC4=CC(=O)CC[C@@H]4[C@H]3CC[C@@]21CC | inactive | –
CCSC(=O)N(CC(C)C)CC(C)C | inactive | –
c1ccc2[nH]c(-c3cscn3)nc2c1 | inactive | –
CC1(C)C(C=C(Cl)Cl)C1C(=O)OCc1cccc(Oc2ccccc2)c1 (stereo not given) | – | 6.15 µM (active)
CC(C)CCCCCCc1ccc(O)cc1 | – | 9.24 µM (active)
CC(C)(C)[C@@H](O)[C@@H](Cc1ccc(Cl)cc1)n1cncn1 | inactive | –
CCCCCOC(=O)COc1cc(N2C(=O)C3=C(CCCC3)C2=O)c(F)cc1Cl | inactive | –
COC(=O)CSc1cc(N=c2sc(=O)n3n2CCCC3)c(F)cc1Cl | inactive | –
COc1nc(C)nc(NC(=O)NS(=O)(=O)c2ccccc2OCCCl)n1 | inactive | –
COC(=O)c1ccc(CNS(C)(=O)=O)cc1S(=O)(=O)NC(=O)Nc1nc(OC)cc(OC)n1 | inactive | –
